T_cruzi_growth-1: inhibitors of T. cruzi proliferation; 77,000 compounds, 5.9% hits; AID 624255; inhibition, % at 8.34 µM; T. cruzi beta-gal in NIH3T3, GalScreen luminescence, 90 h;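 active = mean inhibition above about 93%, with at least 55% of replicates each passing it, limit read from the data, passing the limit was not always enough; inconclusive = only one of those two conditions holds; inactive = neither condition holds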
C_diff_HTS: blocks growth of Clostridium difficile. Clostridium difficile clinical isolate growth, OD600, 24 h; stronger effect = lower value. growth activity, negative = inhibition, % at 16 µg/mL (by protocol). 86,000 compounds, 0.25% hits. AID 1259249;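 active = mean growth activity at or below -80% and every replicate also at or below -80%; inconclusive = mean at or below -80% but some replicate above -80%; inactive = mean growth activity above -80%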;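 also: 0% = DMSO wells and -100% = levofloxacin 16 µg/mL wells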
Pf_Dd2_growth: P. falciparum Dd2 growth inhibition. SYBR Green, 72 h; stronger effect = lower value. activity change, % at 10 µM. 94,000 compounds, 2.3% hits. AID 1159554; in the data active = activity change below about -80%; inconclusive = no clear call, values can overlap the other calls
T_cruzi_growth-2: inhibitors of T. cruzi proliferation | shares compounds with T_cruzi_growth-1 | 5,600 compounds, 72% hits | AID 651739 | inhibition, % at 8.35 µM | T. cruzi beta-gal in NIH3T3, GalScreen luminescence, 90 h;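 active = mean replicate inhibition above about 95% and at least 55% of replicates individually reaching it, limit read from the data; inconclusive = only one of the two criteria is met; inactive = neither criterion is met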
T_cruzi_growth-3: inhibitors of T. cruzi proliferation; shares compounds with T_cruzi_growth-1; T. cruzi beta-gal in NIH3T3, GalScreen luminescence, 90 h; inhibition, % at 2.09 µM; 5,600 compounds, 21% hits; AID 651740;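 active = mean inhibition above about 95%, with at least 55% of replicates also reaching it, limit read from the data; inconclusive = meets just one of the two conditions; inactive = meets neither condition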;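 also: plate controls were neutral control median for no effect and positive control median for full effect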
3T3_cytotox: cytotoxicity in mouse NIH/3T3 fibroblasts; 5,600 compounds, 14% hits; AID 651742; shares compounds with T_cruzi_growth-1; cytotoxicity (signal decrease), % at 8.35 µM; NIH/3T3 viability, CellTiter-Glo ATP luminescence, 90 h;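 active = mean signal decrease across replicates above about 35% based on untreated-well scatter, with enough replicates individually passing, limit read from the data; inconclusive = no rule stated though some were filed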;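 also: 0% = median of neutral control wells and 100% = median of positive control wells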
3T3_cytotox_2: NIH/3T3 (mouse) viability loss. shares compounds with T_cruzi_growth-1. NIH/3T3 viability, CellTiter-Glo ATP luminescence, 90 h. inhibition, % at 24.9 µM. 5,600 compounds, 56% hits. AID 651744;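 active = mean loss of cell viability signal at or above a set limit, and enough replicates individually reaching it; inconclusive = meets only the mean limit or only the replicate share; inactive = meets neither condition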;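 also: 0% = median of neutral control wells and 100% = median of positive control wells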
The depositor's hits bear a star; ? = inconclusive; nt = not tested or not shown; ! = not active in a repeat. In the library only some 6.8% were active in any assay of this set; here they are far more common.

SMILES T_cruzi_growth-1 C_diff_HTS Pf_Dd2_growth T_cruzi_growth-2 T_cruzi_growth-3 3T3_cytotox 3T3_cytotox_2
O=C(c1ccc2c(c1)OCO2)N1CCCCN2[C@H](CO)[C@@H](c3ccc(-c4ccccc4)cc3)[C@@H]2C1 115.0* -2.2 -60.9 99.2* 93.0 52.3* 88.2*
C[C@H](CO)N1C[C@H](C)[C@H](CN(C)Cc2ccncc2)OCCCC[C@H](C)Oc2ccc(NC(=O)NC3CCCCC3)cc2C1=O 96.7* -1.7 19.7 106.5* 31.2 1.1 12.6
C[C@@H]1CCCCO[C@@H](CN(C)C(=O)C2CCCCC2)[C@@H](C)CN([C@@H](C)CO)C(=O)c2cc(NS(=O)(=O)c3cccs3)ccc2O1 109.7* 0.6 -41.5 46.2 10.3 -2.4 9.7
CCC(=O)N(C)C[C@H]1Oc2cc(C#CCC3CCCC3)ccc2S(=O)(=O)N([C@@H](C)CO)C[C@@H]1C 127.8* 6.8 -76.7 105.6* 93.9 43.2* 104.7*
C[C@H](CO)N1C[C@H](C)[C@H](CN(C)S(=O)(=O)c2ccccc2)Oc2c(NC(=O)Nc3cccc4ccccc34)cccc2C1=O nt -20.6 3.5 nt nt nt nt
COc1ccc(S(=O)(=O)N(C)C[C@@H]2Oc3c(NS(=O)(=O)c4ccccc4)cccc3C(=O)N([C@H](C)CO)C[C@H]2C)cc1 nt nt -6.4 nt nt nt nt
C[C@H]1CN([C@@H](C)CO)C(=O)c2cc(C#CC3CC3)cnc2O[C@H]1CN(C)C(=O)c1ccc(F)cc1 57.0 1.8 13.1 nt nt nt nt
C[C@@H]1CN([C@@H](C)CO)S(=O)(=O)c2ccc(C3=CCCC3)cc2O[C@H]1CN(C)C(=O)C1CC1 31.1 nt -50.5 nt nt nt nt
O=C(C[C@@H]1C=C[C@@H](NS(=O)(=O)c2ccccc2)[C@@H](CO)O1)NCc1ccc(Cl)c(Cl)c1 13.8 nt 25.3 nt nt nt nt
C[C@@H]1CCCCO[C@H](CN(C)C(=O)c2ccncc2)[C@@H](C)CN([C@@H](C)CO)C(=O)c2cc(NC(=O)c3ccccc3)ccc2O1 83.3 0.8 -29.5 nt nt nt nt
O=C(NCCN1CCCCC1)[C@@H]1N[C@@H]2c3ccc(-c4cccnc4)c(=O)n3C[C@@H]2[C@H]1CO -95.1 nt nt nt nt nt nt
C[C@@H]1CN([C@@H](C)CO)S(=O)(=O)c2ccc(C#CC3CCCC3)cc2O[C@H]1CN(C)C(=O)Cc1ccccc1 nt -4.7 ? nt nt nt nt
CN(C)C(=O)C[C@H]1CC[C@@H]2[C@H](COC[C@H](O)CN2CC2CCCC2)O1 -6.5 1.6 -14.7 nt nt nt nt
C[C@@H]1CN([C@@H](C)CO)C(=O)c2cc(C3=CCCCC3)cnc2O[C@H]1CN(C)C(=O)Cc1ccccc1 ? -6.0 -3.6 75.3 54.9 32.2 64.4*
O=C(Nc1ccccc1)N1C[C@@H]2[C@H](c3ccccc31)[C@@H](CO)N2C(=O)c1ccccc1F 52.6 -0.7 10.5 nt nt nt nt
Cc1ccc(-c2ccc3c(c2)O[C@@H](CN(C)Cc2ccc(C(=O)O)cc2)[C@@H](C)CN([C@@H](C)CO)S3(=O)=O)cc1 46.1 4.9 -48.2 nt nt nt nt
C[C@H]1CN([C@@H](C)CO)S(=O)(=O)c2ccc(-c3cccc(F)c3)cc2O[C@@H]1CN(C)S(=O)(=O)c1ccccc1 119.5* -3.3 -39.1 96.4* 86.0 37.2* 41.2*
CC(C)(O)C#Cc1ccc([C@@H]2[C@@H](CO)N3CCCCN(C(=O)c4cccc(F)c4)C[C@H]23)cc1 120.1* 1.8 16.1 92.6 -3.6 -7.2 18.6
COc1ccc(NC(=O)Nc2ccc3c(c2)C(=O)N([C@H](C)CO)C[C@@H](C)[C@@H](CN(C)Cc2ccc4c(c2)OCO4)OCCCC[C@@H](C)O3)cc1 124.3* 0.7 -78.4 99.8* 81.9 17.2 36.9*
O=S(=O)(Cc1ccccc1)N1CCCCN2[C@H](C1)[C@H](c1ccc(-c3cncnc3)cc1)[C@@H]2CO 33.2 1.2 -25.9 nt nt nt nt
COc1ccccc1S(=O)(=O)N[C@H]1CC[C@H](CC(=O)N2CCN(C)CC2)O[C@H]1CO 1.0 nt 14.5 nt nt nt nt
C[C@H]1CN([C@@H](C)CO)C(=O)c2cc(/C=C/c3ccccc3)cnc2O[C@@H]1CN(C)C(=O)C1CCC1 ? -1.7 -70.3 ? 28.2 4.8 18.5
CCCC#Cc1cnc2c(c1)C(=O)N([C@@H](C)CO)C[C@@H](C)[C@H](CN(C)Cc1ccccc1F)O2 35.1 nt -15.5 nt nt nt nt
CC(C)CC#Cc1ccc2c(c1)O[C@H](CN(C)C(=O)Cc1ccncc1)[C@@H](C)CN([C@H](C)CO)S2(=O)=O ? 1.9 -65.0 100.7* 69.9 3.4 -7.0
C/C=C/c1ccc2c(c1)O[C@@H](CN(C)C(=O)Nc1ccc(F)cc1)[C@@H](C)CN([C@H](C)CO)S2(=O)=O 6.0 7.6 -15.5 nt nt nt nt
SMILES T_cruzi_growth-1 C_diff_HTS Pf_Dd2_growth T_cruzi_growth-2 T_cruzi_growth-3 3T3_cytotox 3T3_cytotox_2
C[C@H](CO)N1C[C@H](C)[C@@H](CN(C)C(=O)NC2CCCCC2)Oc2c(NC(=O)CCCCCC(=O)Nc3ccccc3N)cccc2C1=O nt -0.3 -23.6 nt nt nt nt
CC(C)C#Cc1ccc2c(c1)O[C@H](CN(C)C(=O)C1CCCCC1)[C@H](C)CN([C@@H](C)CO)S2(=O)=O 90.5 3.7 -1.0 nt nt nt nt
C[C@H]1CN([C@@H](C)CO)C(=O)c2cc(-c3cccnc3)cnc2O[C@@H]1CN(C)C(=O)Nc1ccc(C(F)(F)F)cc1 35.0 -8.0 17.7 nt nt nt nt
C[C@@H]1CN([C@H](C)CO)C(=O)c2cc(NS(=O)(=O)c3ccc(Cl)cc3)ccc2O[C@@H](C)CCCCO[C@@H]1CN(C)Cc1ccc(C(F)(F)F)cc1 90.0 14.2 -62.0 nt nt nt nt
CCNC(=O)[C@@H]1[C@@H](CO)[C@@H]2Cn3c(ccc(/C=C/c4ccccc4)c3=O)[C@H]1N2C(=O)C1CCCC1 nt 0.2 21.0 nt nt nt nt
O=S(=O)(Cc1ccccc1)N1CCCCN2[C@H](C1)[C@H](c1ccc(-c3ccccc3)cc1)[C@@H]2CO 117.7* 4.7 -42.9 105.2* 62.1 28.1 103.6*
CC(C)CC#Cc1ccc2c(c1)O[C@H](CN(C)S(=O)(=O)c1cccc(F)c1)[C@H](C)CN([C@@H](C)CO)S2(=O)=O 117.6* 7.0 -54.5 88.3 100.4* 12.8 60.5*
C[C@@H]1CN([C@H](C)CO)C(=O)c2cc(C#Cc3ccccc3)cnc2O[C@@H]1CN(C)C(=O)c1ccccn1 52.9 -2.3 -0.2 nt nt nt nt
COc1ccc(S(=O)(=O)Nc2ccc3c(c2)C(=O)N([C@@H](C)CO)C[C@H](C)[C@@H](CN(C)CC2CCCCC2)OCCCC[C@H](C)O3)cc1 85.2 -1.2 -58.4 nt nt nt nt
C[C@H]1CN([C@@H](C)CO)C(=O)c2cc(C#Cc3ccccn3)cnc2O[C@@H]1CN(C)Cc1ccccc1 121.1*! 1.5 -42.5 106.9* 24.6 -3.7 -6.3

Assay outcomes from PubChem.
